According to PubChem BioAssay (NCATS):
Records with an inconclusive call do not appear. Where a call stands in place of a potency, no number is given. Active and inactive are the calls of the source. Calls follow the shape of the dose curve; as a rule, active = well fitted cell-killing curve with a large enough effect; inconclusive = small, poorly fitted or top-dose-only effect; inactive = no such curve, though single readings can be large or run the other way.

Assay: qHTS of pediatric cancer cell lines to identify multiple opportunities for drug repurposing: Primary screen for Rh30 cells (AID 1347107); also: nearly all actives have a fitted effect of over 75% in size
Details: Rh30 rhabdomyosarcoma viability, CellTiter-Glo luminescence, 48 h; series mostly up to 46 µM
Summary of the method: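 Cells (500-1,000/well) rested 5 h, then received compounds for 48 h; metabolically active cells were measured by CellTiter-Glo luminescence. Final concentrations spanned up to 46 µM (MIPE, 11-point) or 0.59 nM-46 µM (NPC, 8-point) in primary screens, 11-point in follow-ups.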

Row | Structure (SMILES) | Potency
1 | CC1(C)SCCN(S(=O)(=O)c2ccc(OCC#CCO)cc2)[C@@H]1C(=O)NO | inactive
2 | CCCc1nc2c(C)cc(-c3nc4ccccc4n3C)cc2n1Cc1ccc(-c2ccccc2C(=O)O)cc1 | inactive
3 | Oc1ccc(C2CNCCc3c2cc(O)c(O)c3Cl)cc1 (stereo not drawn) | inactive
4 | CCc1ccc(CCOc2ccc(CC3SC(=O)NC3=O)cc2)nc1 (stereo not drawn) | inactive
5 | O=c1n(CCCN2CCN(c3cccc(Cl)c3)CC2)nc2ccccn12 | inactive
6 | Cc1cnc(NC(=O)C2=C(O)c3ccccc3S(=O)(=O)N2C)s1 | inactive
7 | Nc1ccc(S(=O)(=O)Nc2ccnn2-c2ccccc2)cc1 | inactive
8 | NC(=O)c1cnccn1 | inactive
9 | Cc1ccccc1C(OCCN(C)C)c1ccccc1 (stereo not drawn) | inactive
10 | OC(CCN1CCCCC1)(c1ccccc1)C1CC2C=CC1C2 (stereo not drawn) | inactive
11 | CC(c1cc2ccccc2s1)N(O)C(N)=O (stereo not drawn) | inactive
12 | O=C1CCC(N2C(=O)c3ccccc3C2=O)C(=O)N1 (stereo not drawn) | inactive
13 | Cc1ccc(-n2nc(C(C)(C)C)cc2NC(=O)Nc2ccc(OCCN3CCOCC3)c3ccccc23)cc1 | inactive
14 | CC(C)(Sc1ccc(CCN(CCCCC2CCCCC2)C(=O)NC2CCCCC2)cc1)C(=O)O | inactive
15 | Clc1cccc(Cl)c1NC1=NCCN1 | inactive
16 | CC(C[N+](C)(C)C)OC(N)=O (stereo not drawn) | inactive
17 | CNC[C@H](O)c1cccc(O)c1 | inactive
18 | N[C@@H]1CONC1=O | inactive
